# Screens (PubChem BioAssay)
# Hsp70 act: Hsp70 transcriptional activators, primary screen, cell-based, HeLa, Hsp70 promoter luciferase, luminescence, 10 µM; activation, % at 10 µM; 200,000 tested, 0.04% active; HeLa Hsp70 promoter luciferase reporter; scaled: vehicle 0, proteasome-inhibitor control 100%;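 active = activation above the mean across all tested compounds plus 3 SD, cutoff set per campaign, cut at about 5.5% in these data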;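 note: 100% = MG132 at 30 µM as the positive control and 0% = DMSO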
# S1P4 antag: S1P4 receptor antagonists, primary screen, cell-based; Sphingosine 1-phosphate receptor 4 (Homo sapiens), O95977; S1P4-expressing cells, antagonist mode, reporter read-out; inhibition, % at 4.98 µM; 220,000 tested, 0.26% active; AID 1510, 2009; in the data active = inhibition above about 29%;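 note: 0% = wells stimulated with agonist and 100% = vehicle wells without agonist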
# Target sequence (O95977 whole entry, looked up): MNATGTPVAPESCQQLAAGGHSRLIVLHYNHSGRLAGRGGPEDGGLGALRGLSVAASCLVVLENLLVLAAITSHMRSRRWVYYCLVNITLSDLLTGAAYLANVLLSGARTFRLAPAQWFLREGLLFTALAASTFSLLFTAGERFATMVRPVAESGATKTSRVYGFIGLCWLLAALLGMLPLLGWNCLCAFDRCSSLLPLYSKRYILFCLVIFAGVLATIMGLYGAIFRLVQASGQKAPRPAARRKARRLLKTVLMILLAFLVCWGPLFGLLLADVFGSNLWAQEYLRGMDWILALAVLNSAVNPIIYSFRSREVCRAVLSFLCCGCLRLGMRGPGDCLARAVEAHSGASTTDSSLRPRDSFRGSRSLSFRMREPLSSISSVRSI
# CHOP inh: inhibitors of CHOP promoter induction, primary screen, cell-based, unfolded protein response, luciferase reporter. CHO-K1 CHOP-promoter luciferase, tunicamycin-induced, 15-18 h. inhibition, % at 10 µM. 220,000 tested, 3.8% active. AID 2732, 2010;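 active = compounds that reduced the stress-induced luciferase reporter signal by more than about 70% of percent inhibition, limit read from the data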;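 note: 0% = tunicamycin plus vehicle and 100% = wells without tunicamycin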
# S1P4 ag: S1P4 receptor agonists, primary screen, cell-based. S1P4-expressing cell line, agonist reporter assay. Sphingosine 1-phosphate receptor 4 (Homo sapiens), O95977. AID 1509, 2009. 220,000 tested, 0.35% active. activation, % at 4.98 µM; in the data active = activation above about 11%;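 note: 0% = DMSO vehicle and 100% = reference agonist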
# Numbers without * were called inactive; . = no result shown. Hits are enriched below; roughly 4.2% of the tested compounds scored in any of these assays.
SMILES,Hsp70 act,S1P4 antag,CHOP inh,S1P4 ag
CCOc1cc(/C=C2\CCCC(C(=O)C(F)(F)F)=C2O)ccc1O,0,-15,75*,2
CC(C)C[C@H](NC(=O)c1[nH]cnc1C(=O)N[C@@H](Cc1ccccc1)C(=O)OC(C)(C)C)C(=O)OC(C)(C)C,.,.,48,.
COc1cc(NC(=O)c2n[nH]c(=O)c3ccccc23)cc(OC)c1,.,-12,17,0
CCCCCCOc1ccc(N2C(=O)CC(N3CCN(CCN=CC4C(=O)CC(C)(C)CC4=O)CC3)C2=O)cc1 (stereo unspecified),0,7,71*,0
C=C(C)[C@@H]1CC=C(CN2CCC(N3CCC(C(=O)N4CCCC4)CC3)CC2)CC1,0,-10,11,0
Cc1c(C(=O)NC2CCCc3ccccc32)oc2ccc(S(=O)(=O)N3CCCCC3)cc12 (stereo unspecified),-1,4,85*,1
COc1cc(C2=Nc3ccc(Br)cc3C(c3ccccc3)N2CC(=O)NN)cc(OC)c1OC (stereo unspecified),.,1,14,0
Fc1ccc(Nc2nc(-c3ccncc3)nc3ccccc23)cc1,0,-4,90*,-2
CC(C)Oc1ccc(C(=O)Nc2ccc(Cl)c(S(=O)(=O)Nc3ccc(Cl)cc3)c2)cc1,0,-12,71*,1
CCN1C(=O)C(CC(=O)Nc2ccc(F)cc2)N(CCc2ccc(OC)cc2)C1=S (stereo unspecified),0,8,93*,0
Cc1csc(NC(=O)C(CC(C)C)NS(=O)(=O)c2ccc3c(c2)oc(=O)n3C)n1 (stereo unspecified),0,-3,97*,0
O=S(=O)(NC1CCCC1)c1ccc(S(=O)(=O)N2CCc3ccccc32)cc1,0,-15,86*,-1
Cc1c(O)ccc2c(=O)c(-c3nncn3-c3ccccc3)coc12,0,-8,2,2
Cc1ccc(S(=O)(=O)N(CCC(=O)Nc2ccc(OC(F)(F)F)cc2)c2ccccc2)cc1,0,-25,83*,0
COc1cc(/C=C2/CCCC(C(=O)C(F)(F)F)=C2O)ccc1O,.,11,8,8
Cc1ccc(N2C(=O)c3cccc4c([N+](=O)[O-])ccc(c34)C2=O)c2cccnc12,.,-16,95*,1
S=C(c1ccc(-c2ccccc2Cl)o1)N1CCOCC1,0,-24,71*,0
COc1ccc(N=Cc2nc(-c3ccccc3)oc2OC(=O)c2ccccc2)cc1,0,6,30,2
Clc1ccc(-c2nnnn2-c2ccc(Cl)c(Cl)c2)cc1Cl,1,-20,83*,1
CCOC(=O)c1cccc(NC(=O)c2cccnc2)c1,1,-10,36,0
N#C/C=C(/N)N1CCN(c2ccc(Cl)c(Cl)c2)CC1,0,-15,80*,0
Cc1ccc2c(c1)N=C(c1ccc(F)cc1)CO2,0,-5,78*,2
O=C(NCc1ccc2c(c1)OCO2)c1ccc(CS(=O)(=O)c2cccc(C(F)(F)F)c2)o1,0,-2,30,-1
CN(C)c1ccc(/C=N/NC(=O)CN2CCN(c3ccc(F)cc3)CC2)cc1,0,-1,82*,1
CCOCCn1c(SCCc2ccccc2)nc2c1c(=O)[nH]c(=O)n2C,-1,-8,31,0
SMILES,Hsp70 act,S1P4 antag,CHOP inh,S1P4 ag
O=C(NCc1ccncc1)c1cc(C(=O)C2CC2)c[nH]1,0,-21,22,0
Oc1[nH]c2ccccc2c1/C=N/c1nccs1,0,22,-1,-1
Cc1onc(-c2ccccc2)c1C(=O)n1cc(Br)cn1,1,-1,20,-3
CCNc1nc(SCC(=O)Nc2ccc(Cl)c(Cl)c2)nc(N(C)C)n1,0,-4,79*,1
C(=N\Nc1nc(-c2ccccn2)nc2ccccc12)/c1ccccc1,.,11,88*,0
C#C[C@]1(O)CC[C@H]2[C@@H]3CCc4cc(OC)ccc4[C@H]3CC[C@@]21C,0,-40,70*,1
CCCCCCCc1ccc(-c2ccc(O)cc2)nc1,0,4,96*,0
Cc1nn(-c2ccccc2)c(N)c1C(c1ccc(C(C)C)cc1)c1c(C)nn(-c2ccccc2)c1N,0,-10,85*,0
Cc1ccc(S(=O)(=O)NN2C(=O)c3ccccc3NC2C)cc1 (stereo unspecified),0,-17,10,0
CCCCCOc1ccc(Cl)cc1CN1CCOCC1,0,-16,68,0
COc1ccc(-c2[nH]ncc2N=Nc2ccccc2)cc1,0,-1,73*,2
Cc1ccc(C(=O)O)cc1Nc1ncnc2sc3c(c12)CCC3,.,-4,10,0
Cn1c(N/N=C/c2c[nH]c3ccccc23)nc2ccccc21,0,-6,15,2
CCOC(=O)C1=C(C)NC(=S)NC1c1ccc(C)s1 (stereo unspecified),0,-14,15,0
COc1ccc(C2Nc3ccccc3C(=O)N2c2ccccc2)cc1COc1ccccn1 (stereo unspecified),0,-21,-8,1
CCc1ccccc1N(CC)C(=O)CCc1nc(-c2ccc(C)cc2)no1,0,-43,60,2
Cc1ccc(C)c(NC(=S)N(Cc2ccco2)C(C)c2cccs2)c1 (stereo unspecified),0,-1,-2,2
CC(C)Sc1nnc(CNC(=O)C23CC4CC(CC(C4)C2)C3)n1Cc1ccccc1,0,5,15,5
CCc1ccc(CNC(=O)c2cc3c(C)nc4ccccc4c3o2)cc1,0,-8,80*,-2
Oc1ccc(Cl)cc1-c1cc(C(F)(F)C(F)F)nc(-c2ccccc2)n1,0,-10,-31,1
NC(=O)COC(=O)c1ccc(Cl)c(S(=O)(=O)N(Cc2ccccc2)c2ccc(Cl)cc2)c1,-1,-11,85*,1
COc1ccc(CCC(C)Nc2ccccc2F)cc1 (stereo unspecified),0,-4,49,0
C/C=C/c1ccc(OCCCNC(C)CC)c(OC)c1 (stereo unspecified),0,1,24,1
Cc1nn(C(=O)c2cccs2)c(C)c1CN1C(=O)c2ccccc2C1=O,0,-4,81*,-2
COc1cccc(NC(=O)Nc2ccc(Cc3ccncc3)cc2)c1,0,10,70*,1
SMILES,Hsp70 act,S1P4 antag,CHOP inh,S1P4 ag
O=C(NC(=S)Nc1ccc(N2CCOCC2)c(Cl)c1)c1sc2ccccc2c1Cl,0,-8,19,1
CCc1cccc2c(C(=O)COC(=O)c3ccc(O)cc3)c[nH]c12,0,-2,87*,1
COc1cccc(/C=N/Nc2ncnc3scc(-c4ccccc4)c23)c1OC,0,-6,71*,0
NC1=NC(c2ccc(Cl)cc2)n2c(nc3ccccc32)N1 (stereo unspecified),0,0,-7,-1
CC(=O)c1c(C(C)=O)c(C)n(-c2nc(-c3ccc(C)c(C)c3)c(C)s2)c1C,0,-31,76*,0
CCC/C(O)=C1\C(=O)CC(C)(C)CC1=Nc1ccc(OC)cc1OC,0,10,.,-3
O=C(CSc1ncnc2c1cnn2-c1ccc(Cl)cc1)NCc1ccc2c(c1)OCO2,-1,-26,72*,0
COc1ccc2[nH]c(=O)cc(C(=O)O)c2c1,0,-12,-4,1
